Source: PubChem BioAssay
KB-V1 MDR tox – KB-V1 MDR subline cytotoxicity. KB-V1 MDR cells viability, CellTiter-Glo, 72 h. Potency, µM (highest dose often 46.1 µM), usual class: cytotoxic. 3.4% of 400,000 active. AID 1347076; further: nearly all actives have a fitted effect of over 60% in size
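In this primary screen, KB-V1 cells overexpressing P-gp are incubated with library compounds (lowest to highest concentration) for 72 h at 37 degrees C before a luminescent ATP viability read.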
HT1080 IDH1KD tx – kills HT-1080 cells with IDH1 knockdown. AID 686971. Potency, µM (doses to about 46.1 µM), for inactives: at the highest dose activity, negative = toxicity, actives largely listed as cytotoxic. HT-1080 IDH1 knockdown viability, ATP luminescence, 48 h. 2% of 360,000 active;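 further: 0% = DMSO wells and -100% = cell-free medium wells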
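CellTiter-Glo luminescence after 48 h compound exposure at 37 degrees C of IDH1-knockdown HT-1080 cells in 5% FBS RPMI. %Activity scaled between DMSO wells and cell-free media wells, with curves fitted and assigned curve classes.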
TDP1 cell noCPT – qHTS for Inhibitors of human tyrosyl-DNA phosphodiesterase 1 (TDP1): qHTS in cells in absence of CPT; DT40 Tdp1-/- hTDP1 cells, no CPT, ATP luminescence, 48 h; Potency, µM (titrated, usually from 46.2 µM), without a hit: top-dose activity change, negative = growth inhibition, actives largely listed as inhibitors; 15% of 420,000 active; AID 686978, 2013; further: nearly all actives have a fitted effect of over 55% in size
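Luminescent ATP content (CellTiter-Glo) served as the growth readout. Knockout chicken DT40 cells expressing human TDP1 were exposed to compounds without camptothecin for a minimum 48 hr at 37 °C.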
HT1080-NT tox – kills 2HG-producing HT-1080-NT fibrosarcoma cells; AID 686970; HT-1080-NT fibrosarcoma viability, CellTiter-Glo ATP luminescence, 48 h; Potency, µM (series often up to 46.1 µM), inactives show at the highest dose activity, negative = less viability, usual class: cytotoxic; 1.6% of 360,000 active;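 further: NT is the 2HG producing partner of a matched IDH1 knockdown line; 0% = DMSO-treated cells and -100% = media-only wells without cells; nearly all actives have a fitted effect of over 55% in size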
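HT-1080-NT; 750 cells/well; 5% FBS RPMI; 48 h compound, 37 degrees C; CellTiter-Glo luminescence; curve fitting and curve-class assignment.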
DT40 TDP1 CPT – growth inhibition of DT40 Tdp1-/-;hTDP1 cells with camptothecin (screen for TDP1 inhibitors); chicken DT40 Tdp1-/-;hTDP1 cells + 20 nM CPT, ATP luminescence, 48 h; Potency, µM (series often up to 46.2 µM), for inactives: top-dose activity change, negative = growth inhibition, most hits filed as inhibitors; 12% of 420,000 active; further: nearly all actives have a fitted effect of over 55% in size
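Chicken DT40 Tdp1-/- cells stably complemented with human TDP1 were seeded at 400 cells/well in medium containing 20 nM camptothecin, exposed to pin-transferred compounds, and grown at 37 °C for at least 48 hr. Viability was read as ATP luminescence.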
KB-3-1 cytotox – KB-3-1 parental cell cytotoxicity; KB-3-1 viability, CellTiter-Glo ATP luminescence, 72 h; Potency, µM (series often up to 46.1 µM), actives largely listed as cytotoxic; 1.4% of 400,000 active; further: nearly all actives have a fitted effect of over 60% in size
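Cells are dispensed, compounds pinned in, plates held at 37 °C for 72 h, then CellTiter-Glo is added and luminescence read after 10 minutes. Cell line: parental KB-3-1 in phenol-red-free DMEM, 10% FBS.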
Active calls of the source: *. An excerpt weighted towards active compounds, which were near 19% of everything screened. The call rests on the fitted dose curve; in most records, active means well fitted curve in the direction sought with a large enough effect; inconclusive means small, poorly fitted or top-dose-only effect, or another doubt; inactive means no such curve, though single readings can be large; an effect the other way counts as inactive or inconclusive. Unless noted, on the % scale 0 is the no-effect control and ±100 the full control effect; potency means the concentration at half of the fitted maximal effect.

What do the screens show for `Cc1cc(NC(=O)CCC(=O)N(CC(=O)NC2CCCC2)c2ccc(Cl)cc2)no1`?
KB-V1 MDR tox: inactive; HT1080 IDH1KD tx: 0%; TDP1 cell noCPT: -10%; HT1080-NT tox: 10%; DT40 TDP1 CPT: 0%; KB-3-1 cytotox: inactive

What do the screens show for `O=C(Nc1nc2ccccc2n1Cc1ccccc1)c1ccco1`?
KB-V1 MDR tox: inactive; HT1080 IDH1KD tx: -18%; TDP1 cell noCPT: 21µM*; HT1080-NT tox: -16%; DT40 TDP1 CPT: 21µM*; KB-3-1 cytotox: inconclusive

How did CCc1nc2ccc(C(=O)NCCOc3ccc(OC)cc3)cn2c1N(CC)CCOC do in these assays?
KB-V1 MDR tox: inconclusive; HT1080 IDH1KD tx: 1%; TDP1 cell noCPT: inconclusive; HT1080-NT tox: 1%; DT40 TDP1 CPT: inconclusive; KB-3-1 cytotox: inactive

What do the screens show for `COc1ccc(C2=NN(C(=O)c3ccco3)C(c3cccs3)C2)cc1OC` (stereo not drawn)?
KB-V1 MDR tox: inconclusive; HT1080 IDH1KD tx: -7%; TDP1 cell noCPT: inconclusive; HT1080-NT tox: -23%; DT40 TDP1 CPT: inconclusive; KB-3-1 cytotox: inactive

What do the screens show for `O=C(NC1CCCCC1)C(c1ccc2ncccc2c1)N(Cc1cccs1)C(=O)c1cccs1` (stereo not drawn)?
KB-V1 MDR tox: inactive; HT1080 IDH1KD tx: inconclusive; TDP1 cell noCPT: inconclusive; HT1080-NT tox: inconclusive; DT40 TDP1 CPT: inconclusive; KB-3-1 cytotox: inactive

How did Cc1ccc(S(=O)(=O)N2CC(O)C[C@H]2C(=O)OCC(=O)Nc2ccc(N3CCCCC3)cc2)cc1C (stereo partly drawn) do in these assays?
KB-V1 MDR tox: inactive; HT1080 IDH1KD tx: -6%; TDP1 cell noCPT: 18µM*; HT1080-NT tox: -8%; DT40 TDP1 CPT: inconclusive; KB-3-1 cytotox: inactive

What do the screens show for `CC(C)/C=N/Nc1nc(-c2ccc(Br)cc2)cs1`?
KB-V1 MDR tox: inactive; HT1080 IDH1KD tx: -3%; TDP1 cell noCPT: 16µM*; HT1080-NT tox: -19%; DT40 TDP1 CPT: 23µM*; KB-3-1 cytotox: inconclusive

What do the screens show for `N#CC12COC3(CCCCC3C1(C#N)C#N)OC2=N` (stereo not drawn)?
KB-V1 MDR tox: inactive; HT1080 IDH1KD tx: 0%; TDP1 cell noCPT: 2.6µM*; HT1080-NT tox: 0%; DT40 TDP1 CPT: 2.3µM*; KB-3-1 cytotox: inactive

What do the screens show for `Cc1nc2ccccc2c(=O)n1-c1ccc(NC(=O)c2cccc([N+](=O)[O-])c2)cc1`?
KB-V1 MDR tox: inactive; TDP1 cell noCPT: 21µM*; DT40 TDP1 CPT: 18µM*; KB-3-1 cytotox: inactive

How did Cc1ccc(NC(=O)Cn2ccc([N+](=O)[O-])n2)cc1Cl do in these assays?
KB-V1 MDR tox: inconclusive; HT1080 IDH1KD tx: -5%; TDP1 cell noCPT: -2%; HT1080-NT tox: 0%; DT40 TDP1 CPT: -17%; KB-3-1 cytotox: inactive

What do the screens show for `Cc1c(NC(=O)c2noc3c2CCc2ccccc2-3)c(=O)n(-c2ccccc2)n1C`?
KB-V1 MDR tox: inactive; HT1080 IDH1KD tx: -1%; TDP1 cell noCPT: -21%; HT1080-NT tox: 5%; DT40 TDP1 CPT: 3%; KB-3-1 cytotox: inactive

How did CCOC(=O)CCNC(=O)N1CCC(CCOc2ccccc2)(C(=O)OCC)CC1 do in these assays?
KB-V1 MDR tox: inactive; HT1080 IDH1KD tx: 15%; TDP1 cell noCPT: -8%; HT1080-NT tox: 13%; DT40 TDP1 CPT: 9%; KB-3-1 cytotox: inactive

How did CN(C)c1ccc(CNC(=O)c2ccc(NC(=O)N3CCCCc4ccccc43)cc2)cc1 do in these assays?
KB-V1 MDR tox: inactive; TDP1 cell noCPT: inconclusive; DT40 TDP1 CPT: inconclusive; KB-3-1 cytotox: inactive

What do the screens show for `N#CC1(NC(=O)CN2c3cccc4cccc(c34)S2(=O)=O)CCCCC1`?
KB-V1 MDR tox: inconclusive; HT1080 IDH1KD tx: -14%; TDP1 cell noCPT: -28%; HT1080-NT tox: -2%; DT40 TDP1 CPT: -13%; KB-3-1 cytotox: inactive

Results for CCOC(=O)C1=NN(c2ccc(C)cc2)C2(S1)SC(C(C)=O)=C(C)N2c1ccccc1 (stereo not drawn) ?
KB-V1 MDR tox: inconclusive; HT1080 IDH1KD tx: -14%; TDP1 cell noCPT: 21µM*; HT1080-NT tox: -2%; DT40 TDP1 CPT: inconclusive; KB-3-1 cytotox: inconclusive

What do the screens show for `CN1CCN(S(=O)(=O)c2ccc(N(C)Cc3cccs3)nc2)CC1`?
KB-V1 MDR tox: inactive; HT1080 IDH1KD tx: 0%; TDP1 cell noCPT: -10%; HT1080-NT tox: -1%; DT40 TDP1 CPT: -17%; KB-3-1 cytotox: inactive
